Here are results for eight compounds from PubChem BioAssay (NCI).

SMILES strings stand for the structures. This is part of a sample that, as a whole, favours compounds with a hit. Of some 83,000 tested, about 20% had one in any assay.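 Single-dose data. Exposure time 48 hours. Values below 10 considered active.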 A number with no mark means an inactive call. Calls of active or inactive are those of the source.

Common to all, as to test: NCI-60 one-dose screen, 48 h (100 = growth as untreated, 0 = no growth, -100 = all killed)
The subject of experiment [1] is HT29 colon. The conditions noted are these: 10 µM unless noted.
For experiment [2], the system named is SNB-75 CNS. Conditions: 10 µM unless noted.
Experiment [3] deals with SNB-19 CNS. Conditions: 10 µM unless noted.
The subject of experiment [4] is U251 CNS. The conditions noted are these: 10 µM unless noted.
The test system of experiment [5] is PC-3 prostate. The conditions noted are these: 10 µM unless noted.
For experiment [6], the system named is SK-MEL-5 melanoma. The conditions noted are these: 10 µM unless noted.
The subject of experiment [7] is UACC-62 melanoma. Conditions: 10 µM unless noted.
The test system of experiment [8] is LOX IMVI melanoma. The conditions noted are these: 10 µM unless noted.
For experiment [9], the system named is SK-MEL-28 melanoma. Conditions: 10 µM.
In experiment [10] the test system is SK-MEL-2 melanoma. The conditions noted are these: 10 µM unless noted.
Experiment [11] concerns EKVX NSCLC. Conditions: 10 µM unless noted.
Experiment [12] has as its system SN12C renal. Conditions: 10 µM unless noted.
Experiment [13] relates to UO-31 renal. The conditions noted are these: 10 µM unless noted.
Experiment [14] has as its system TK-10 renal. Conditions: 10 µM unless noted.
Experiment [15] relates to ACHN renal. The conditions noted are these: 10 µM unless noted.
Experiment [16] relates to CAKI-1 renal. Conditions: 10 µM unless noted.
In experiment [17] the test system is A498 renal. Conditions: 10 µM unless noted.
The subject of experiment [18] is CCRF-CEM leukemia. The conditions noted are these: 10 µM unless noted.
For experiment [19], the system named is MOLT-4 leukemia. Conditions: 10 µM unless noted.
Experiment [20] relates to SR leukemia. Conditions: 10 µM unless noted.

Take `Fc1cccc(COc2ccc(Nc3ncnc4onc(-c5ccccc5)c34)cc2)c1`: the growth in experiment [1] was 3.86% (active); in experiment [2], -34.9% (active); in [3], 21%; in experiment [4], 22.5%; in [5], 18.4%; in [6] it was 19.2%. For the same compound, the growth was 23.5% in [7]; 23.1% in experiment [8]; 55.2% in experiment [9]; 35.9% in experiment [10]; 32.9% in [11]; 22.3% in [12]. The growth in [13] is 18.6%; in experiment [14], 49.1%; in experiment [15], 37.1%; in [16], 37.5%; in experiment [17] it was -22.4% (active); in [18], 20.1%. In addition, the results for the growth in experiment [19] and in experiment [20] were 15.4% and 26.1%, respectively.

`CC(=O)O[C@@H]1/C=C/C(=O)N[C@@H](C)CCC/C=C/[C@@H]2CCC[C@H]21`: the growth was 110% in experiment [1]; 95% in [2]; 96.9% in experiment [3]; 109% in [4]; 90.2% in experiment [5]; 101% in [6]. Further, the growth in experiment [7] was 92.1%; in experiment [8], 105%; in experiment [9], 129%; in [10], 119%; in experiment [11] it was 116%; in [12] it was 102%. In addition, the growth in [13] was 93.7%; in experiment [14], 112%; in [15], 112%; in experiment [16], 98.9%; in experiment [17], 121%; in experiment [19], 93.6%. The growth in [20] was 87.4%.

In the case of `COC(=O)/C(CCC=C(C)C)=C1\[C@@H](OC(C)=O)C[C@@]2(C)[C@H]1CC(=O)[C@H]1[C@@]3(C)CC[C@H](NCc4ccccc4)[C@@H](C)[C@@H]3CC[C@@]12C`, the growth in experiment [1] is 37.8%; in experiment [2], 83.2%; in [3], 95.7%; in experiment [4], 74%; in experiment [5], 70.4%; in experiment [6], 89.6%. Besides, the growth in [7] is 86.7%; in experiment [8] it was 81.8%; in [9], 96.7%; in [10], 106%; in experiment [11] it was 87.9%; in experiment [12], 87%. Besides, the growth in experiment [13] was 69.9%; in [14], 111%; in experiment [15] it was 99.3%; in [16], 86.8%; in experiment [17], 91.9%; in experiment [18], 76.4%. Moreover, the growth in experiment [19] is 61.7%; in experiment [20], 1.93% (active).

In the case of `CCOC(=O)c1sc(-c2ccc(OS(=O)(=O)c3ccc(Br)s3)c(C=O)c2)nc1C`, the growth in experiment [1] was -17.9% (active); in [2] it was -5.48% (active); in experiment [3], 14.4%; in experiment [4], -4.79% (active); in experiment [5], 20.1%; in experiment [6], -92.6% (active). In addition, the growth in experiment [7] was 12.3%; in [8], -54.5% (active); in [9], 55%; in experiment [10] it was 11.3%; in experiment [11] it was 85.6%; in [12], 4.77% (active). Besides, the growth is -0.882% (active) in experiment [13]; -1.6% (active) in experiment [14]; 7.37% (active) in experiment [15]; 3.48% (active) in experiment [16]; 65.3% in experiment [17]; 8.75% (active) in [18]. Also, the growth in experiment [19] was 9.25% (active); in experiment [20] it was 13.9%.

Turning to `CCCCC1CCc2cccc3c(SCC(=O)N(C)c4ccc(Cl)cc4)cc[n+]1c23` (centres undefined), the growth in [1] is 106%; in experiment [2], 109%; in experiment [3], 97.2%; in experiment [4] it was 108%; in [5] it was 106%; in experiment [6] it was 102%. Besides, the growth was 96.3% in experiment [7]; 99.7% in [8]; 105% in experiment [9]; 111% in [10]; 125% in experiment [11]; 104% in experiment [12]. Besides, the growth in experiment [13] was 103%; in experiment [14], 109%; in [15], 105%; in [16], 99.1%; in experiment [17], 114%; in experiment [18], 108%. The growth in experiment [19] was 98.7%; in experiment [20], 101%.

Turning to `CCN1C(=O)N(CC)C2Nn3c(s/c(=C\c4ccccc4F)c3=O)=NC21` (centres undefined), the growth in experiment [1] was 17.4%; in experiment [2] it was 55.1%; in [3], 45.5%; in [4], 26.1%; in experiment [5], 39.6%; in experiment [6] it was 33.9%. Besides, the growth in [7] was 36.7%; in experiment [8], 44.3%; in experiment [9], 54.2%; in experiment [10] it was 52.8%; in [11], 38.4%; in experiment [12] it was 53.5%. The growth in experiment [13] is 65.8%; in experiment [14], 87.2%; in [15], 50.8%; in [16] it was 48.1%; in [17], 43.3%; in experiment [18] it was 34.1%. Further, the growth was 44% in experiment [19] and 24.5% in experiment [20].

Consider `CCOC(=O)c1c2c(c(C)n1Cc1ccc(OC)cc1)-c1oncc1CC2`, for which the growth in experiment [1] is 89.1%; in experiment [2] it was 72.9%; in experiment [3] it was 81.8%; in experiment [4] it was 86.3%; in [5], 99.6%; in [6], 98.1%. For the same compound, the growth is 110% in experiment [7]; 76.6% in experiment [8]; 138% in [9]; 120% in experiment [10]; 94.3% in experiment [11]; 175% in experiment [12]. The growth in [13] is 65.3%; in [14], 102%; in experiment [15], 91.3%; in [16], 70.6%; in experiment [17], 91.9%; in experiment [18], 93.3%. Further, the growth in experiment [19] was 85.3%; in experiment [20], 85.4%.

In the case of `O=C(Nc1ccc(N2CCNCC2)cn1)c1[nH]ncc1Nc1ncnc2sc3c(c12)CCC3`, the growth in experiment [1] is -42.3% (active); in [2] it was 85.7%; in experiment [3], 10.7%; in [4] it was -71.9% (active); in [5] it was -30.6% (active); in experiment [6], 59.7%. The growth was 38.9% in experiment [7]; -79.6% (active) in experiment [8]; -40.3% (active) in experiment [9]; 89.7% in experiment [10]; 83.8% in experiment [11]; 53.6% in [12]. Also, the growth was 72.6% in experiment [13]; 95.2% in experiment [14]; -76.5% (active) in experiment [15]; 54.3% in [16]; 70.2% in experiment [17]; -7.26% (active) in experiment [18]. The growth in [19] is 14.3%; in [20], 0.52% (active).
